Compounds without any hit were thinned out: in the full panel of roughly 83,000, 20% have a hit.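 Each cell line was grown in a 96-well plate and treated with one concentration of compound for 48 hours. Values below 10 were considered active.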 Activity calls are given as the source filed them.
Key:
Test in all cases: NCI-60 one-dose screen, 48 h (100 = growth as untreated, 0 = no growth, -100 = all killed)
Conditions in all cases: 10 µM unless noted
[1] = test system: SK-MEL-2 melanoma
[2] = test system: EKVX NSCLC
[3] = test system: SN12C renal
[4] = test system: UO-31 renal
[5] = test system: TK-10 renal
[6] = test system: ACHN renal
[7] = test system: CAKI-1 renal
[8] = test system: A498 renal
[9] = test system: CCRF-CEM leukemia
[10] = test system: MOLT-4 leukemia
[11] = test system: SR leukemia
[12] = test system: RPMI-8226 leukemia
[13] = test system: OVCAR-8 ovarian
[14] = test system: OVCAR-5 ovarian
[15] = test system: OVCAR-4 ovarian
[16] = test system: SK-OV-3 ovarian
[17] = test system: IGROV1 ovarian
[18] = test system: OVCAR-3 ovarian
[19] = test system: HS 578T breast
[20] = test system: NCI/ADR-RES ovarian

Measured: growth

CCOC(=O)c1c2c(n3c1NCC3)-c1ccccc1C2=O
inactive: [1] 79.3% | [2] 95.8% | [3] 98.3% | [4] 39.8% | [5] 96.4% | [6] 97.3% | [7] 89.9% | [8] 100% | [9] 85% | [10] 87.8% | [11] 100% | [12] 105% | [13] 99.4% | [14] 89.4% | [15] 99.7% | [16] 104% | [17] 67.3% | [18] 92.1% | [19] 106% | [20] 102%

CN(Cc1cnc2nc(N)nc(N)c2n1)c1c(Cl)cc(C(=O)NC(CCC(=O)O)C(=O)O)cc1Cl (stereo not given)
active: [7] -20%
inactive: [1] 59.8% | [2] 42.4% | [3] 26.3% | [4] 11.5% | [5] 36% | [6] 29% | [8] 47.7% | [9] 34.8% | [10] 25.8% | [11] 42.4% | [12] 45.3% | [13] 17.8% | [14] 48.7% | [15] 55.1% | [16] 56.3% | [17] 28.3% | [18] 48.1% | [19] 66.1% | [20] 35.1%

Cc1nn(-c2ccccc2)c(N2CCCCC2)c1/C=N/NC(=O)Cn1c(=O)sc2ccccc21
inactive: [1] 88.9% | [2] 74.5% | [3] 85% | [4] 48.1% | [5] 88.5% | [6] 66.8% | [7] 34.7% | [8] 80.7% | [9] 84.7% | [10] 54.7% | [11] 93.9% | [12] 65% | [13] 81.1% | [14] 82.9% | [15] 79.3% | [16] 89% | [17] 67.2% | [18] 81.9% | [19] 78.7% | [20] 74.9%

CC1(C)OC(=O)C(=Cc2cccc(Br)c2)C(=O)O1
inactive: [1] 103% | [2] 100% | [3] 101% | [4] 92.9% | [5] 101% | [6] 117% | [7] 100% | [8] 94.2% | [9] 93.2% | [10] 89.9% | [11] 99.7% | [12] 97.4% | [13] 98.4% | [14] 117% | [15] 114% | [16] 109% | [17] 102% | [18] 107% | [19] 90.8% | [20] 107%

Cc1ccc(-c2cc(C(=O)N3N=C(c4ccc(N)cc4)CC3c3ccc(Cl)cc3)c3ccccc3n2)cc1 (stereo not given)
inactive: [2] 44.5% | [3] 48.8% | [4] 42.9% | [5] 24.5% | [6] 51.7% | [7] 24% | [9] 12.8% | [10] 25.2% | [11] 11.2% | [12] 19.9% | [13] 25.7% | [14] 75.2% | [15] 69% | [16] 34.2% | [17] 47.4% | [18] 14.6% | [20] 21.7%
active: [1] 2.76% | [8] 0.316% | [19] 6.64%

CN1CCN(CCCOC(=O)c2c3c(n4ccccc24)C(=O)c2ncccc2C3=O)CC1
active: [1] -52.7% | [3] -66.3% | [4] -80.9% | [5] 3.81% | [6] -53.6% | [7] 0.119% | [9] -16.3% | [10] -2.53% | [11] -11.2% | [12] -0.22% | [13] 4.94% | [14] -4.35% | [15] -11.6% | [16] -46.4% | [17] 4.12% | [18] 0.457% | [19] -1.51% | [20] 2.37%
inactive: [2] 37.7% | [8] 38.3%

CCNC(=O)Oc1ccc(/C(=C(/C)Cc2ccc(OC)cc2)c2ccc(OCCN3CCCCCC3)cc2)cc1
inactive: [1] 87% | [2] 71.3% | [3] 69.2% | [4] 52.9% | [5] 84.2% | [6] 94.2% | [7] 82.5% | [8] 70.5% | [9] 41.6% | [10] 35.2% | [12] 20.3% | [13] 75.4% | [14] 94.8% | [15] 87.9% | [16] 87.7% | [17] 78% | [18] 59.5% | [19] 67.2% | [20] 76.7%
active: [11] -51.7%

N#CCC1=NC(c2cccs2)=Nc2ccccc2S1
inactive: [1] 96.9% | [2] 105% | [3] 86.6% | [4] 79.1% | [5] 117% | [6] 98.2% | [7] 95.6% | [8] 90.9% | [9] 90.8% | [10] 92.5% | [11] 91.5% | [12] 65.7% | [13] 95.9% | [14] 86.6% | [15] 93.8% | [16] 76.4% | [17] 86.4% | [18] 95.3% | [19] 96.2% | [20] 98%

NC(=O)c1ccc(NC(=O)c2oc3ccccc3c2-c2cnn(-c3ccccc3)c2)cc1
inactive: [1] 61.5% [50 µM] | [3] 14.7% [50 µM] | [5] 44.5% [50 µM] | [8] 16.4% [50 µM] | [9] 73.1% [50 µM] | [10] 61.2% [50 µM] | [11] 15.9% [50 µM] | [12] 17.6% [50 µM] | [13] 13.4% [50 µM] | [16] 62.4% [50 µM] | [17] 10.6% [50 µM]
active: [2] 7.54% [50 µM] | [4] -1.76% [50 µM] | [6] -11.1% [50 µM] | [7] -29.4% [50 µM] | [14] -6.33% [50 µM] | [15] -30.5% [50 µM] | [18] 1.08% [50 µM] | [19] 5.15% [50 µM] | [20] -3.84% [50 µM]

Cn1ccnc1C(=O)/C=C/c1ccc(C(=O)Nc2ccc(F)cc2)cc1
inactive: [1] 74.6% | [2] 26.6% | [3] 14.3% | [5] 13.1% | [7] 28.9% | [13] 18.3% | [14] 21.4% | [15] 28.5% | [16] 59.1% | [18] 10.8% | [19] 40.9% | [20] 11.2%
active: [4] -14.2% | [6] -49.9% | [8] -9.36% | [9] 2.27% | [10] 7.92% | [11] 2.09% | [12] -17.1% | [17] 7.02%

CCN(CC)c1ccc(/C=C\c2cc(C)c3cc(C)ccc3n2)cc1
active: [20] -4.28%
inactive: [1] 14.4% | [2] 61.6% | [3] 45.1% | [4] 26.6% | [5] 54.8% | [6] 38.8% | [7] 28.5% | [8] 18.2% | [9] 34.1% | [10] 40.2% | [11] 34.2% | [12] 17.3% | [13] 34.8% | [14] 70.9% | [15] 50.4% | [16] 40.1% | [17] 22% | [18] 33.4% | [19] 42.5%

CN(C)c1ccc(-c2cc(-c3ccc(Nc4nc(Nc5ccc(Cl)cc5)nc(Nc5ccc(Cl)cc5)n4)cc3)nc(N)c2C#N)cc1
inactive: [1] 68.5% | [2] 79.8% | [3] 113% | [4] 67.5% | [5] 104% | [6] 82.4% | [7] 82.3% | [8] 92.5% | [9] 46.9% | [10] 45% | [11] 40.6% | [13] 68% | [14] 87.1% | [15] 88.5% | [16] 102% | [17] 55% | [18] 88.3% | [19] 82.5% | [20] 78%
active: [12] -27.1%

CO[C@H](C(=O)[C@@H](O)[C@@H](C)O)[C@@H]1Cc2cc3cc(O[C@H]4C[C@@H](O[C@H]5C[C@@H](O)[C@H](O)C(C)O5)[C@H](O)C(C)O4)c(C)c(O)c3c(O)c2C(=O)[C@H]1O[C@H]1C[C@@H](O[C@H]2C[C@@H](O[C@H]3C[C@@H](OC)[C@H](O)C(C)O3)[C@@H](O)C(C)O2)C(O)(O)C(C)O1 (stereo not given in full)
inactive: [2] 18% | [5] 12.1% | [9] 34.2% | [10] 18% | [11] 13.5% | [14] 14.5% | [15] 21.7% | [16] 14.6% | [17] 22.3% | [19] 25.3% | [20] 87.3%
active: [1] -79.2% | [3] 8.08% | [4] 3.17% | [6] 0.683% | [7] 6.9% | [8] -35.7% | [12] 9.26% | [13] 9.53% | [18] 9.32%

CS(=O)(=O)Cc1cnc(C2OCCO2)s1
inactive: [1] 122% | [2] 99% | [3] 114% | [4] 92% | [5] 93.8% | [6] 96.8% | [7] 97.7% | [8] 116% | [9] 138% | [10] 140% | [11] 123% | [12] 109% | [13] 104% | [14] 106% | [15] 100% | [16] 139% | [17] 97.5% | [18] 96.3% | [19] 106% | [20] 103%

CNC(=O)c1cc(Oc2ccc3nc(NC(=O)Nc4ccc(Cl)c(Cl)c4)sc3c2)ccn1
active: [2] 8.47% | [13] -34.6% | [15] -39.9% | [19] -2.92% | [20] -17.7%
inactive: [1] 80.8% | [3] 57.3% | [4] 39.9% | [5] 66.3% | [6] 70% | [7] 103% | [8] 93.6% | [9] 42.5% | [10] 66.2% | [11] 15.4% | [12] 63% | [14] 85.6% | [16] 73.5% | [17] 54.6% | [18] 24.7%
